A selection: hits, their analogues and other compounds. The true share with any hit is near 5.7%.
ATXN viability = viability counter-screen for ATXN expression inhibitors; Potency, µM (top dose mostly 56.7 µM), most hits filed as cytotoxic; AID 651635; actives 0.49% (n = 400,000); S2 cells (HEK-293 line with an ATXN2-luciferase reporter) viability, CellTiter-Fluor protease fluorescence, 24 h; also: potency is read from the fitted curve at half-maximal effect; nearly all actives have a fitted effect of over 40% in size
TGFb inhibitor = TGF-b pathway inhibition; HepG2 CAGA-GFP TGF-b/SMAD3 reporter, GFP fluorescence, 18 h; TGF-beta stimulated, 500 pg/mL final; Potency, µM (titrated, usually from 46.1 µM), inactives show at the top dose activity, negative = inhibition, most hits filed as inhibitors; actives 1.2% (n = 410,000); also: potency is read from the fitted curve at half-maximal effect; % is scaled to controls: 0 for no effect and ±100 for the full control effect; nearly all actives have a fitted effect of over 65% in size
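Cell-based qHTS in HEPG2 carrying a CAGA-GFP Smad reporter; compounds added before 500 pg/mL final TGF-beta, 18 h incubation at 37 degrees C, GFP fluorescence quantified per cell by imaging cytometry.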
IL-1B inflam inh = inflammasome signaling inhibition, IL-1 beta readout; THP-1 LPS/ATP IL-1B secretion, AlphaLISA, 16 h; active compounds read low; activity change, % at 57.5 µM; AID 743279; actives 4.7% (n = 360,000); in the data active = activity change below about -50%; inconclusive = mostly about -30% to -49%; also: % is scaled to controls: 0 for no effect and ±100 for the full control effect
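THP-1 cells pretreated 1 hr with compounds (up to 57.5 uM final), then stimulated with LPS (250 ng/mL final) plus ATP (1.25 mM final); secreted IL-1B measured by AlphaLISA after 16 hr, decreased signal indicating inhibition.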
HepG2 tox = counter-screen for TGF-b inhibitors: cytotoxicity in HepG2 cells | HepG2 CAGA-GFP viability, ATP luminescence, 18 h | Potency, µM (titrated, usually from 46.1 µM), for inactives: at the top dose activity change, negative = cytotoxicity, usual class: cytotoxic | actives 0.76% (n = 410,000) | AID 588856; also: potency is read from the fitted curve at half-maximal effect
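CellTiter-Glo luminescence gave cytotoxicity after 18 hours at 37 degrees C. The cells were HepG2 CAGA-GFP in 1% FBS DMEM, stimulated with 500 pg/mL TGF-beta after compound addition. %Activity was normalised to no-cell wells (complete cell-killing) and DMSO (no toxicity), and curves were fitted and classified.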
ATXN2 expr inh = reduces ATXN2 reporter expression in HEK-293 cells; HEK-293 ATXN2-luciferase reporter, luminescence, 24 h; Potency, µM (top dose mostly 57 µM), inactives show at the highest dose activity change, negative = inhibition, actives largely listed as inhibitors; actives 0.72% (n = 360,000); AID 1745845; also: potency is read from the fitted curve at half-maximal effect; % is scaled to controls: 0 for no effect and ±100 for the full control effect; nearly all actives have a fitted effect of over 55% in size
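ATXN2-luciferase reporter cells (luciferase flanked by upstream and downstream ATXN2 gene portions) were treated 24 h at 37 °C with compounds at up to 57 uM. SteadyGlo luminescence gave expression; GF-AFC fluorescence gave viability.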
* marks the source's active call; other numbers are inactive results; i = inactive; ? = inconclusive; nt = no result shown; ! = not confirmed by another sample. Unless noted, calls follow the shape of the dose curve; as a rule, active = well fitted curve in the direction sought with a large enough effect; inconclusive = small, poorly fitted or top-dose-only effect, or another doubt; inactive = no such curve, though single readings can be large; an effect the other way counts as inactive or inconclusive.

SMILES | ATXN viability | TGFb inhibitor | IL-1B inflam inh | HepG2 tox | ATXN2 expr inh
O=C(C1=C[C@@H](c2ccc(C(F)(F)F)cc2)C[C@@H](OCCCCO)O1)N1CCN(Cc2ccccc2)CC1 | ? | -22% | -20 | -7% | ?
COC1=C(Nc2ccc(OC)cc2)C(=O)c2ccccc2C1=O | ? | 16µM* | ? | -58% | 3%
O=C(Nc1ccccc1N1CCCCC1)c1ccc([N+](=O)[O-])o1 | ? | 0% | ? | -74% | -27%
O=C(CS)Nc1ccccc1 | i | nt | nt | nt | 19%
CCOC(=O)N1CCc2c(sc(NCc3sccc3C)c2C(=O)Nc2ccc(OC)cc2OC)C1 | i | -30% | nt | -2% | 14µM*
CCOc1ccc(NC(=O)CN2C(=O)C3(SCC(=O)N3c3ccc(F)cc3)c3ccccc32)cc1 (centres undefined) | i | -19% | nt | -31% | -19%
O=C(NNC(=O)c1ccc(Cl)c(Cl)c1)c1ccncc1 | i | -28% | 0 | 4.5µM* | 6%
O=C(NCC1CCCO1)c1ccc([N+](=O)[O-])o1 (centres undefined) | ? | 13µM* | ? | -30% | 0%
CCOc1ccc(S(=O)(=O)NCCC(=O)N2CCN(Cc3ccccc3)CC2)cc1 | i | -3% | 0 | 0% | -2%
CN(C)c1ccc(CN(C(=O)c2ccc(Cl)c([N+](=O)[O-])c2)C2CCS(=O)(=O)C2)cc1 (centres undefined) | ? | -11% | -75* | 1% | -37%
Cc1ccc(Cn2ccsc2=NC(=O)COC(=O)c2ccc(NC(=O)CC#N)cc2)cc1 | i | ? | -9 | -21% | -4%
O=C1[C@@H]2Cc3c([nH]c4ccccc34)C(c3ccccc3)N2C(=O)CN1C1CCN(Cc2ccccc2)CC1 (some centres undefined) | ? | ? | -66* | -125% | ?
COc1ccc(C(=O)CC(SCC(NC(C)=O)C(=O)O)c2ccc(Cl)cc2)cc1OC (centres undefined) | nt | ? | -88* | -53% | nt
CC1(C)CCC(=O)c2ccccc21 | i | 26% | 5 | -27% | 3%
Cc1cccc(C)c1OCCn1c(CCNC(=O)C2CCCCC2)nc2ccccc21 | nt | 13µM* | nt | -59% | nt
O=C1O[C@@H]2[C@@H](O)[C@H](O)O[C@@H]2[C@H]1O | i | nt | nt | nt | nt
CCN(Cc1ccccc1)S(=O)(=O)c1ccc(C(=O)N(CCCN(C)C)c2nc3cc(C)cc(C)c3s2)cc1 | 25µM* | ? | -100* | i | ?
CCOC(=O)C1CCN(S(=O)(=O)CCNC(=O)c2ccccc2)CC1 | i | 1% | ? | -1% | 6%
CC(C)c1nc2ccc(C(=O)Nc3ccccc3F)cc2o1 | nt | -21% | nt | -34% | nt
CC(=O)C1=C(C)NC(SCC(=O)c2ccc(F)cc2)=C(C#N)C1c1ccco1 (centres undefined) | i | -16% | -85* | -34% | 22%
COc1cc(NC(=O)Cn2c(C)cc(C)c(C#N)c2=O)cc(OC)c1 | nt | -9% | nt | -37% | nt
Cc1ccc(NC(=O)CN2C=NS(=O)(=O)c3ccccc32)cc1 | i | 2% | nt | 2% | 1%
CCc1ccccc1NC(=O)Nc1ccc2c(c1)N(CC)C(=O)c1ccccc1S2 | nt | 11µM* | nt | -34% | nt
O=Cc1cn(CCC(=O)O)nc1-c1cccc(Br)c1 | i | 3% | 33 | -26% | -1%
CCOC(=O)[C@]12Cc3c(cc(OC)c(OC)c3OC)[C@H]1N(CCC(=O)OC)C(=O)c1cc(OC)ccc12 | nt | nt | -116* | nt | ?
SMILES | ATXN viability | TGFb inhibitor | IL-1B inflam inh | HepG2 tox | ATXN2 expr inh
CC(/C=N/NC(=O)NC1CCCCC1)=C\c1ccccc1 | i | ? | ? | -77% | 5%
COc1ccccc1NC(=O)c1c(-c2ccc(C)cc2)nnc2ccccc12 | nt | -4% | nt | -2% | nt
Cc1cc[n+](C)c2ccccc12 | nt | -4% | nt | -30% | nt
CCN1/C(=C/c2ccc3ccccc3[n+]2CC)C=Cc2ccccc21 | 10µM* | 1.8µM* | -55* | 10µM* | 3.2µM*
Cc1ccccc1NC(=S)NCc1ccc2c(c1)cc(C)n2C | ? | 11µM* | 33 | -53% | ?
COc1ccc(-c2cc3ccc(OC)cc3cn2)cc1 | i | -26% | 57 | 4% | 5%
CCc1ccc(-n2c(=O)c3c4c(sc3n(CC(=O)N3CCC(C)CC3)c2=O)CCC4)cc1 | i | 0% | nt | 1% | 1%
C=CC[C@H](CC(=O)NCCO)C(=O)N[C@H](COC(=O)[C@@H](CC=C)Cc1ccc(F)cc1)c1ccccc1 | i | -4% | -1 | -18% | 0%
O=C(Nc1cccc(-c2nnc(-c3ccccc3)o2)c1)c1ccc(Br)o1 | 35µM* | ? | -24 | -45% | ?
CSc1cccc(CN2CCC(CO)(Cc3ccccc3)CC2)c1 | i | -3% | -18 | 2% | -36%
O=C(NCCCc1nc2ccccc2n1Cc1ccccc1)C1CCCCC1 | ? | ? | nt | -35% | ?
Cc1ccc(OCc2cc(C(=O)N(CCO)Cc3cccs3)no2)cc1C | i | 13% | -62* | -4% | 36%
O=C(N/N=C/c1c(Cl)[nH]c2ccccc12)c1ccc2c(c1)OCCO2 | i | 0% | -57* | -43% | 67%
S=C(NCc1cccs1)Nc1cc(Cl)cc(Cl)c1 | ? | 22µM* | -83* | -48% | ?
C(=NNC1=NCCN1)c1ccnc2ccccc12 | i | 12% | -103* | -3% | 8%
CCCCCOc1ccc(C2SC(=O)NC2=O)cc1OCC (centres undefined) | i | nt | nt | nt | 14%
Cc1ccc(C(C)C)c(OCc2nn(CC(=O)c3ccc(Cl)cc3)c3[n+]2CCCCC3)c1 | ? | ? | -107* | -104% | ?
CC(=O)Nc1sc(N/N=C/c2ccc(O)cc2)nc1-c1ccc(C)cc1 | i | 0% | -3 | 6% | nt
COC(=O)c1ccc(Nc2nnc(-c3ccc(C)c(S(=O)(=O)NCC4CCCO4)c3)c3ccccc23)cc1 (centres undefined) | i | 10% | -63* | -15% | 3%
CCn1c(-c2ccccc2F)nc2cc(C(=O)NCc3ccc(C)o3)cc(NC(C)=O)c21 | i | nt | nt | nt | nt
CCN1CCN(c2cc(C)c3cc(NC(=S)NCCN(C)C)ccc3n2)CC1 | i | 0% | -52* | -16% | 0%
O=C(c1cn(C2CCCN(Cc3cccc(Oc4ccccc4)c3)C2)nn1)N1CCCC1 (centres undefined) | i | nt | nt | nt | nt
Cc1cccc(CN2CCC(C(=O)Nc3ccc(Oc4cccnc4)cc3)CC2)c1 | i | ? | -6 | 11µM* | -4%
CN(C)c1ccc(-c2c(C3C4C=CCCC4(C)C(=O)N3Cc3ccccc3)ccc3ccccc23)cc1 (centres undefined) | nt | ? | nt | -13% | nt
Nc1nonc1C(=O)NCCNCc1cc(Br)ccc1OCc1ccc(F)cc1 | nt | -18% | -65* | -47% | nt
CCOc1ccc(CCNC(=O)c2ccc(-c3nc(COc4ccc(C)cc4)c(C)o3)cc2)cc1 | i | ? | nt | -1% | 1%

High-throughput results from PubChem BioAssay.
